Screens from PubChem BioAssay.
GDH-TPI counter-1 – GDH-TPI coupled enzyme inhibition counter-screen. GDH-TPI coupled enzyme counterscreen, NADH absorbance. inhibition, % at 4.8 µM. 360,000 compounds, 1.2% hits. AID 588335; in the data active means inhibition above about 30%;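 further: 0% = DMSO wells and 100% = wells lacking the enzyme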
BJeLR lethal – kills HRASV12-expressing BJeLR cells; BJeLR (HRASV12) viability, CellTiter-Glo ATP luminescence, 48 h; inhibition, % (test concentration not listed); 300,000 compounds, 0.17% hits; in the data active means inhibition above about 50%
PrPC surface inh – reduces human prion protein on the cell surface. cell surface PrPC, TR-FRET read-out. inhibition, % at 13.8 µM. 370,000 compounds, 0.43% hits; in the data active means inhibition above about 24%; further: 0% = median of the test wells and 100% = reference compound wells
Mtb FBA inh – inhibits M. tuberculosis FBA enzyme; P9WQA3; purified M. tuberculosis FBA, fluorescence read-out; inhibition, % at 1 µM; 360,000 compounds, 2.3% hits;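 further: 0% = vehicle and 100% = reference inhibitor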
Target sequence (P9WQA3 whole entry, looked up): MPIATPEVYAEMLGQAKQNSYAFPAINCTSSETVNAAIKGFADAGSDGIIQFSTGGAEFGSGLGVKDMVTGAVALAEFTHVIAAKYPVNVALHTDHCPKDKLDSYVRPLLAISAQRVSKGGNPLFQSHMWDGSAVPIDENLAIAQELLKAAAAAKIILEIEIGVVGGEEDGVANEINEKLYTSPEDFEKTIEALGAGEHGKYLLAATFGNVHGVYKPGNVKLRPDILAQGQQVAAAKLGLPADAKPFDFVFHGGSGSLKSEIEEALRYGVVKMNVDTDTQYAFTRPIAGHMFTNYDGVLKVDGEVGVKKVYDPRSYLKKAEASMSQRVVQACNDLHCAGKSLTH
RecA intein inh – Mtb RecA intein splicing inhibition. AID 2221. P9WHJ3. cell-free RecA intein splicing, fluorescence. 290,000 compounds, 0.75% hits. inhibition, % (concentration not given with the values); in the data active means inhibition above about 30%;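 further: 0% = vehicle wells and 100% = reference inhibitor control wells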
Mtb FBA confirm – confirmation of M. tuberculosis fructose-bisphosphate aldolase inhibitors; shares compounds with Mtb FBA inh; purified M. tuberculosis FBA, fluorescence read-out; inhibition, % at 1 µM; 5,600 compounds, 78% hits; AID 651616;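 further: 0% = vehicle wells and 100% = reference inhibitor wells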
GDH-TPI counter-2 – counter-screen for M. tuberculosis FBA inhibitors: GDH-TPI coupled enzyme inhibition; 5,600 compounds, 81% hits; inhibition, % at 1 µM; AID 652141; shares compounds with Mtb FBA inh; GDH-TPI coupled enzyme counterscreen, fluorescence; in the data active means inhibition above about 10%
* = called active by the depositor; i = inactive; nt = no result shown; + = active, no number. Only some compounds are listed: those with a hit (about 4.2% of all), similar ones and a draw of the others. Unless noted, no stated cut-off is given here; in the data, active means inhibition above about 27%; inactive means the rest.

SMILES	GDH-TPI counter-1	BJeLR lethal	PrPC surface inh	Mtb FBA inh	RecA intein inh	Mtb FBA confirm	GDH-TPI counter-2
O=c1c2[nH]c3ccccc3c2ncn1CCC1=CCCCC1	2	4	0	3	-2	nt	nt
COC(=O)[C@]12C[C@H](CC(=O)NCCCCc3ccccc3)C(=O)N(CCc3ccc(OC)c(OC)c3)C1=C[C@H](C(C)(C)C)O[C@@H]2C	nt	nt	-7	nt	nt	nt	nt
O=c1[nH]c(N/N=C/c2ccccc2)nc2ccccc12	15	1	3	56*	-6	-5	-5
COc1cccc(/C=N/NC(=S)Nc2cccnc2)c1	7	5	-13	2	nt	nt	nt
Cn1ncn2c(=O)c3c(nc12)-c1ccccc1CC31CCCC1	7	-12	-7	44*	0	+	+
Cc1cc(C)c2c(N)c(C(=O)Nc3ncc(C)s3)sc2n1	20	nt	-28	43*	nt	121*	119*
Cc1nnc2n(-c3ccccc3)c(=O)c3ccccc3n12	-6	9	-4	-2	-3	nt	nt
CN(C)/C=N/c1nc2nccc(-c3cccnc3)n2n1	1	-4	-3	27*	-10	152*	107*
C=CCn1c(N)c(C(=O)N2CCOCC2)sc1=S	10	0	-15	-1	0	nt	nt
N#Cc1ccc(/C=C\c2nccc3c2[nH]c2ccccc23)cc1	8	4	8	54*	-24	54*	45*
CCOC(=O)C1CCN(c2nc(C)cc(C)c2C#N)CC1	0	-1	7	28*	-1	170*	124*
CCc1ccccc1-c1cc(C(=O)OC)c2n(c1=O)CCC2	nt	nt	-4	nt	nt	nt	nt
CCn1cc(/C=C(\NC(=O)c2cc(OC)c(OC)c(OC)c2)C(=O)NCCN2CCOCC2)c2ccccc21	30	-10	-2	-4	2	nt	nt
CCN(CC)CCN(Cc1cc2cc3c(cc2[nH]c1=O)OCO3)C(=S)NC	23	-10	-3	102*	nt	64*	55*
Cn1c(=O)c2cc(NC(=S)NC3CCCCC3)ccc2n1Cc1cccc(C(F)(F)F)c1	2	nt	4	16	nt	nt	nt
CCC(C)(C)NC(=S)Nc1ccc(-c2nc3ccc(C)cc3s2)cc1	28	0	7	92*	-6	2	-3
Cc1ccc(-c2nc3ccc(C)cn3c2CC(=O)N(C)C)cc1	1	0	10	52*	-4	56*	47*
CCOC(=O)c1oc2c(CN3CCN(C)CC3)c(O)ccc2c(=O)c1-c1ccccc1OC	15	4	8	-4	-1	nt	nt
[O-][n+]1c2ccccc2cc2ccccc21	-16	3	-7	73*	-4	+	+
COc1ccc(C2CC(c3cccc(Br)c3)=NN2c2ccc(S(N)(=O)=O)cc2)cc1 (stereo unspecified)	15	nt	1	102*	nt	42*	31*
Cc1cc(=O)[nH]c2ccc(S(=O)(=O)N3CCOCC3)cc12	-4	-1	7	72*	-2	124*	137*
O=C(c1cc(F)ccc1F)N1CCC(Oc2cccnc2)CC1	nt	nt	13	nt	nt	nt	nt
Nc1cc2ccncc2c2ccccc12	7	-3	-1	102*	-85	+	+
Cc1ccccc1CC(=O)Nc1nnc(-c2cccnc2)s1	nt	nt	-5	nt	nt	nt	nt
Cc1c(NC(=O)C2CCCN(S(=O)(=O)c3ccccc3[N+](=O)[O-])C2)c(=O)n(-c2ccccc2)n1C (stereo unspecified)	nt	nt	2	nt	nt	nt	nt
SMILES	GDH-TPI counter-1	BJeLR lethal	PrPC surface inh	Mtb FBA inh	RecA intein inh	Mtb FBA confirm	GDH-TPI counter-2
CC(=O)N(CCc1ccccc1C)Cc1cc2cc3c(cc2[nH]c1=O)OCO3	11	-8	-1	39*	-2	187*	170*
c1csc(CNc2nc(Oc3ccncc3)c3sccc3n2)c1	5	nt	0	43*	nt	65*	51*
CCCN1CCS(=O)(=O)N(Cc2cn(Cc3ccc(Cl)cc3)nn2)C(C(=O)OC)C1 (stereo unspecified)	nt	nt	11	nt	nt	nt	nt
C#CCCN([C@H](C(=O)OC)C(C)CC)S(=O)(=O)c1ccccc1Br (stereo partly specified)	nt	nt	-3	nt	nt	nt	nt
CNc1cncc(-c2ccc(OC)c(OC)c2)n1	20	nt	-1	58*	nt	78*	63*
CC(C)(C)NCc1cccn1-c1sc2c(c1C#N)CCCC2	12	-17	-1	76*	1	66*	52*
COC(=O)C[C@H]1CC[C@@H]2[C@@H](COc3ccc(NC(=O)c4ccccc4)cc3C(=O)N2C)O1	nt	nt	0	nt	nt	nt	nt
O=C(Oc1ccc2c(=O)c(Oc3ccc4ccccc4c3)coc2c1)c1ccco1	-10	-1	2	40*	2	42*	35*
O=C(O)c1cc(S(=O)(=O)O)cc(Nc2c3ccccc3nc3ccccc23)c1O	-3	2	-14	43*	-11	40*	34*
CCc1cc(=O)oc2cc(C)cc(OCC(=O)NCc3ccccn3)c12	0	-4	11	84*	-1	196*	144*
Cc1ccc(CNC(=O)O[C@H]2CC[C@@]34CCCN3C(=O)CCC[C@H]4[C@H]2C)cc1	nt	nt	-2	nt	nt	nt	nt
Cc1c(O)c2ccccc2n(-c2ccccc2)c1=O	16	10	11	47*	0	77*	54*
CNc1ccc2ncc(-c3ccc(OC)c(OC)c3)n2n1	17	nt	-8	44*	nt	11	7
N=c1oc2cc(O)ccc2cc1C(=O)Nc1ccc(Cl)cc1	10	6	0	103*	i	+	+
COc1ccc(-c2ccc(C(=O)NCc3ccccc3)c3occc23)c(C)c1	4	nt	12	22	nt	nt	nt
N#C/C(=C\c1c(N2CCCCCC2)nc2ccccn2c1=O)C(=O)NCc1ccco1	3	1	-8	-2	2	nt	nt
CN(C(=O)COc1ccc2ccc(=O)oc2c1)C1CCS(=O)(=O)C1 (stereo unspecified)	20	3	3	38*	-2	190*	147*
Cc1ccc2cc3cc(C(=O)NC4CCCCC4)oc3nc2c1	14	-5	3	39*	1	+	+
CCN(CC)c1ccc(C=Nn2c(-c3ccc(F)cc3)n[nH]c2=S)c(O)c1	nt	nt	8	nt	nt	nt	nt
Oc1ccc(-c2nc3ccccn3c2NCc2ccco2)cc1	12	7	-4	52*	-19	70*	55*
